# Test results as given in PubChem BioAssay (NCATS).
# Records with an inconclusive call do not appear. A number with no mark means an inactive call. Activity calls are given as the source filed them. Calls come from the whole dose curve; as a rule, active = well fitted inhibition curve with a large enough effect; inconclusive = small, poorly fitted or top-dose-only effect; inactive = flat fitted curve, though single readings scatter.
# Experiment: Cytometry Cell-Based qHTS for Inhibitors of the mTORC1 Signaling Pathway in MEF cells (AID 2668);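 for activity change, negative = inhibition: Tsc2-/- p53-/- mouse embryonic fibroblasts stably re-expressing wild-type Tsc2; percent cells positive for phospho-rpS6 Ser235/236 relative to propidium iodide stain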
# Details: mTORC1 pathway readout; series mostly up to 38.3 µM; activity change, negative = inhibition: at the top concentration
# Source text: NIH Molecular Libraries Probe Production Centers Network [MLPCN]
# NIH Chemical Genomics Center [NCGC]
# Assay Submitter (PI): Blenis, John; Hoffman, Greg; Harvard University
# NCGC Assay Overview: The mammalian target of rapamycin (mTOR) is an intracellular serine/threonine kinase Aberrant regulation of mTOR signaling plays a causative role in a number of human diseases, including cancer, benign tumors such as lymphangioleiomyomatosis (LAM) and Tuberous Sclerosis Complex (TSC), and metabolic diseases such as diabetes and obesity. This project aims to identify inhibitors of ribosomal protein S6 (rpS6) phosphorylation. The phosphorylation of rpS6 is a key event downstream of mTOR activation. The assay uses a phospho-specific antibody of phospho-rpS6 to detect inhibitors of mTOR activation. Mutations in the Tsc1 and Tsc2 genes are the underlying genetic lesions responsible for TSC, causing constitutive activation of the mTORC1 pathway and leading to profound effects on cell metabolism. Aberrant metabolism in cancer has recently received significant attention as a target to develop therapeutic agents in the treatment of cancer.1 As Tsc2-/- cells have lost the ability to respond to energy and growth factor deprivation, these cells are unable to properly down regulate cellular biosynthetic processes in response to metabolic stress, and are thus extremely sensitive to glucose deprivation-induced death.2 A central goal of this project is to explore the unique cell survival and metabolic properties of cells with Tsc1 or Tsc2 by screening for compounds that selectively target the Tsc2-/- MEFs by screening both Tsc2-/- and WT MEF cell lines. We hope to better understand these aspects of TSC physiology in order to exploit them for therapeutic benefit.
# NCGC Acumen Assay Protocol:
# For quantitative high throughput analysis of mTORC1 signaling, we developed a cell-based assay for immuno-fluorescence based detection of rpS6 phosphorylation on the Acumen Explorer that will be used a platform for the primary small molecule screen. Mouse embryonic fibroblasts (MEFs) are cultured in 1536-well plates using DMEM + 10% FBS. Twenty-four hrs after plating, test compounds (solubilized in DMSO) are delivered and incubated with the cells for 24 hrs at 37 degree Celsius. Following the incubation, media with compound is aspirated and the cells are fixed in 4% paraformaldehyde (PFA) containing PBS + 0.2% TX-100. Next, PFA is aspirated, cells are washed two times with PBS plus 0.2% TX-100 and the cells are blocked for 1 hr at room temperature (blocking buffer: LiCOR Blocking Buffer plus 0.2% TX-100). This is followed by aspiration and staining with Alexa-488 conjugated-phospho-rpS6 Ser235/236 antibody for 2 hours at room temperature (Cell Signaling Technology # 4803, 1:50 dilution in blocking buffer). Cells are washed two times with PBS plus 0.2% TX-100, and stained with 10 uM propidium iodide (PI) for 20-25 minutes for cell number measurement (1:500 dilution of Hoescht staining is also added for IN Cell imaging). The plates are scanned on the Acumen Explorer laser scanning instrument (TTP Labtech) using the 488nm laser for simultaneous excitation of the Alexa-488 and PI. The fluorescence emission from the Alexa-488 conjugated rpS6 phospho-235/236 antibody staining is selected using a […] band pass filter. Fluorescence emission from the PI stain is selected using a 575-640 nm band pass filter. The normalized phospho-S6 staining is calculated as the ratio of the integrated Alexa 488 intensity divided by the integrated PI intensity for the single concentration rapamycin control (7.5 nM) and DMSO columns. […] Inhibition of the pathway is defined based on the normalized phospho-S6 intensity in rapamycin treated cells. […]
# Potency is the fitted concentration of half-maximal effect.
SMILES,"activity change, negative = inhibition",Potency
S=C(S)OC1CC2CC1C1CCCC21 (stereo not given),13.7%,
O=c1[nH]c2cc(Cl)c(Cl)cc2[nH]c1=O,8.94%,
Nc1ncnc2c1ncn2[C@@H]1O[C@H](COP(=O)(O)CP(=O)(O)OP(=O)(O)O)[C@@H](O)[C@H]1O,-0.373%,
CN1C2CC(OC(=O)[C@H](CO)c3ccccc3)CC1C1OC12 (stereo not given in full),-1.99%,
Nc1nc(Cl)nc2c1ncn2[C@@H]1O[C@H](COP(=O)(O)OP(=O)(O)OP(=O)(O)O)[C@@H](O)[C@H]1O,-23.9%,
NC(CCCP(=O)(O)O)C(=O)O (stereo not given),-0.294%,
CN1CCC[C@H]1c1cccnc1,1.69%,
O=C(O)CC[C@@H](C(=O)O)N1C(=O)c2ccccc2C1=O,0.652%,
COc1ccc2c(c1)CCC1C2CC[C@@]2(C)C1CC[C@@H]2NCCCCCCN1C(=O)CCC1=O (stereo not given in full),,4.65 µM (active)
Nc1ncnc2c1ncn2[C@@H]1O[C@H](COP(=O)(O)OP(=O)(O)OP(=O)(O)OP(=O)(O)OC[C@@H]2O[C@H](n3cnc4c(N)ncnc43)[C@@H](O)[C@H]2O)[C@@H](O)[C@H]1O,-13%,
OC[C@H]1O[C@@H](n2cnc3c(NC4CCCCC4)ncnc32)[C@H](O)[C@@H]1O,-22.3%,
N=C(N)SCCc1ccc(CCSC(=N)N)cc1,3.48%,
CCN1/C(=C/C(C)=O)Sc2ccc(OC)cc21,-4.21%,
CN1CCc2cc(NC(=O)Nc3cccnc3)ccc21,4.57%,
NCCCCC(=O)O,8.98%,
Cc1ccccc1CNc1ncnc2c1ncn2C1OC(CO)C(O)C1O (stereo not given),11.1%,
Cc1ccc(C(=O)O[C@H](C(=O)O)[C@@H](OC(=O)c2ccc(C)cc2)C(=O)O)cc1 (tested in a mixture with another compound),-2.1%,
OC[C@H]1O[C@@H](n2cnc3c(Nc4ccccc4)ncnc32)[C@H](O)[C@@H]1O,5.23%,
CC1OC1P(=O)(O)O (stereo not given),8.74%,
CC1(C)CCC=[N+]1[O-],9.93%,

SMILES,"activity change, negative = inhibition",Potency
N#C/C(=C\c1ccc(O)c(O)c1)C(=O)c1ccc(O)c(O)c1,5.32%,
Nc1nc(SCc2ccc([N+](=O)[O-])cc2)c2ncn([C@@H]3O[C@H](CO)[C@@H](O)[C@H]3O)c2n1,-1.75%,
CCCCCCCC/C=C\CCCCCCCC(=O)NCCO,5.2%,
Oc1cc2c(cc1O)CN(C(=S)NCCc1ccc(Cl)cc1)CCC2,10.3%,
CCc1c(C(=O)NCCc2ccc(N3CCCCC3)cc2)[nH]c2ccc(Cl)cc12,-6.37%,
COc1cccc(C(=O)NCCN2CCN(c3ccc(Cl)cc3)CC2)c1,13.2%,
C[N+](C)(C)CCOP(=O)(O)OP(=O)([O-])OC[C@H]1O[C@@H](n2ccc(N)nc2=O)[C@H](O)[C@@H]1O,9.76%,
C=CC(N)CCC(=O)O (stereo not given),0.786%,
CN1CC(=O)N/C1=N/C(=O)Nc1cccc(Cl)c1,-0.553%,
CCCCCCCCCCCCCCCC(=O)OC(CC(=O)O)C[N+](C)(C)C (stereo not given),1.1%,
c1cnc2c(c1)ccc1cccnc12,,4.65 µM (active)
CC(=O)SCC[N+](C)(C)C,1.74%,
O=C(O)c1cc(=O)c2c(Cl)cc(Cl)cc2[nH]1,16.7%,
O=C(/C=C/c1ccc(O)c(O)c1)OCCc1ccccc1,,3.29 µM (active)
CSc1ccccc1N1CCN(CCCCCC(=O)NC2CCCc3ccccc32)CC1 (stereo not given),,11.7 µM (active)
COc1cc(OC)c(/C=C2/C(=O)Nc3ccccc32)c(OC)c1,-2.2%,
COc1ccc(NC(=O)/C=C/c2ccc(Cl)cc2)cc1,7.88%,
C[C@@H](NC(=O)/C(C#N)=C/c1ccc(O)c(O)c1)c1ccccc1,2.41%,
CCCCCCCCCCCCCCCCCCNC(=O)OCC(COP(=O)([O-])OCC[n+]1ccsc1)OC (stereo not given),6.82%,
O=C(O)c1cc(=O)c2ccccc2[nH]1,1.94%,
